Source: PubChem BioAssay
JMJD2A Tudor: qHTS Assay for Inhibitors of JMJD2A-Tudor Domain; Lysine-specific demethylase 4A (Homo sapiens), O75164; AlphaScreen JMJD2A-Tudor / H3K4me3 peptide binding; Potency, µM (titrated, usually from 114 µM), for the others: top-dose activity change, negative = inhibition, usual class: inhibitors; 390,000 compounds, 4.4% hits; AID 504339, 2011; further: on the % scale 0 is the no-effect control and ±100 the full control effect; nearly all actives have a fitted effect of over 50% in size
HP1b binding inh: HTS for Inhibitors of HP1-beta Chromodomain Interactions with Methylated Histone Tails. Chromobox protein homolog 1 (Homo sapiens), P83916. AlphaScreen HP1-beta / biotin-H3K9me3 peptide binding. Potency, µM (titrated, usually from 114 µM), inactives show at the highest dose activity change, negative = inhibition, hits mostly inhibitors. 390,000 compounds, 0.56% hits; further: nearly all actives have a fitted effect of over 70% in size
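Compound inhibition of the preformed complex between 50 nM HP1-beta and 50 nM biotinylated H3K9me3 peptide was read by AlphaScreen. Buffer was PBS pH 7.4 with 0.01% Tween-20. Incubations ran 30 min at room temperature, with 10 ug/mL donor/acceptor beads.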
BAZ2B block: qHTS Assay for Inhibitors of BAZ2B; AlphaScreen BAZ2B-H3K14Ac peptide displacement; Bromodomain adjacent to zinc finger domain protein 2B (Homo sapiens), Q9UIF8; 360,000 compounds, 4.4% hits; Potency, µM (doses to about 114 µM), for inactives: top-dose activity change, negative = inhibition, actives largely listed as inhibitors; AID 504333, 2011; further: on the % scale 0 is the no-effect control and ±100 the full control effect; nearly all actives have a fitted effect of over 60% in size
Target sequence (Q9UIF8 whole entry, looked up, the tested form may be a part): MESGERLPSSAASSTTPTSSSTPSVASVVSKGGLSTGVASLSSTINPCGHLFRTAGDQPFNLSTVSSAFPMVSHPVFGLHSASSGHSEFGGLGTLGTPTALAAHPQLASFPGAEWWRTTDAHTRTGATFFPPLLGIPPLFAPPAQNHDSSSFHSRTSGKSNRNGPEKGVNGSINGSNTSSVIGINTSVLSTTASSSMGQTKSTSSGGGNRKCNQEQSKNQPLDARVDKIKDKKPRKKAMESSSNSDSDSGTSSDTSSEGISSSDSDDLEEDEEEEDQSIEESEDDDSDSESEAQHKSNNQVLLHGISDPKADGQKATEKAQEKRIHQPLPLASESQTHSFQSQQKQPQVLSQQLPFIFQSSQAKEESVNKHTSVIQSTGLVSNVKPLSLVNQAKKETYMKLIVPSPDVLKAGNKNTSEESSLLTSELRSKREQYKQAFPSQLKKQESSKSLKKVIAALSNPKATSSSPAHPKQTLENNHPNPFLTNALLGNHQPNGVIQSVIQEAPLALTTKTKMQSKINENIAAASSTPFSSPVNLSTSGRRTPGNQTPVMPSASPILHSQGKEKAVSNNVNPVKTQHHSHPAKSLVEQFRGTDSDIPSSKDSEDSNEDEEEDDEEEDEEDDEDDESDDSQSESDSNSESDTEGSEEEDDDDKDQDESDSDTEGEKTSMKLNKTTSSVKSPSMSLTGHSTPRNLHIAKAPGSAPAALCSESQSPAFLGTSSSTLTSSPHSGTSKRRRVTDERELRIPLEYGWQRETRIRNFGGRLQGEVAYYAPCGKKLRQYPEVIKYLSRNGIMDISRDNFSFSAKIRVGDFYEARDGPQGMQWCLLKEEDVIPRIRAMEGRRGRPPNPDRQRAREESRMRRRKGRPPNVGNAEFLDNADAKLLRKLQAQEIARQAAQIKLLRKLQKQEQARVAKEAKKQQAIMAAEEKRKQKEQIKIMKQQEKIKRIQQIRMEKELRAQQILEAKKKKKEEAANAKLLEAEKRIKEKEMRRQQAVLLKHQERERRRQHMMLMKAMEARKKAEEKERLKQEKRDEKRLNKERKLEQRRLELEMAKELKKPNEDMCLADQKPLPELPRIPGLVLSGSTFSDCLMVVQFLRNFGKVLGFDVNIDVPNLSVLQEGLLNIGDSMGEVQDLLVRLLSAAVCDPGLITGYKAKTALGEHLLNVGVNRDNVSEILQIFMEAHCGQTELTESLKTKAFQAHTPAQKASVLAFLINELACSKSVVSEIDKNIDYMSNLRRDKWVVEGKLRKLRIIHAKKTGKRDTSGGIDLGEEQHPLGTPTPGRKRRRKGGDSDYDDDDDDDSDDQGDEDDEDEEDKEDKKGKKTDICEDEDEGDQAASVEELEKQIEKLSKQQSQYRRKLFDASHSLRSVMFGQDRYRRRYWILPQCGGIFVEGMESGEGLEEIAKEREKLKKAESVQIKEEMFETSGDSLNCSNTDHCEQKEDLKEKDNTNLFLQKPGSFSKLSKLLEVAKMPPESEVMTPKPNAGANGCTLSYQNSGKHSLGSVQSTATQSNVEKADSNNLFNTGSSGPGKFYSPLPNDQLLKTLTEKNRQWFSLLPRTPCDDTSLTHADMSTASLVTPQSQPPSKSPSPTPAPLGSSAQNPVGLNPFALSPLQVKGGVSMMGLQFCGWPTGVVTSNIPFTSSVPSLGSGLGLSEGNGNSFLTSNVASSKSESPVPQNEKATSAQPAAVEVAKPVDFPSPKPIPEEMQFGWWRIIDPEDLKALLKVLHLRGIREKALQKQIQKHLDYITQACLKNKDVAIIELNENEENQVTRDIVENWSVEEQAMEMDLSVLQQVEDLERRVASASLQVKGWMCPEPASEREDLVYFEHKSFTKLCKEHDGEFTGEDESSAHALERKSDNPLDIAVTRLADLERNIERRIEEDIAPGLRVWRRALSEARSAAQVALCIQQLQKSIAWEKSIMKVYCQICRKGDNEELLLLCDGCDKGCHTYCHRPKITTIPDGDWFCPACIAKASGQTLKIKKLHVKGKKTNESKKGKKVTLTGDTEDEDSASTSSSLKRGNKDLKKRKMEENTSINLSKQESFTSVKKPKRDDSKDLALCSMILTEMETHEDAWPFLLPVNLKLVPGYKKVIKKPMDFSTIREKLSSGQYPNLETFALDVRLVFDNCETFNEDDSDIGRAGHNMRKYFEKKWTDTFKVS
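Multi-concentration screen (max 110 uM) measuring displacement of acetylated histone H3 peptide from BAZ2B by AlphaScreen, using 50 nM protein, 50 nM peptide and 10 ug/mL streptavidin donor plus Ni-chelate acceptor beads.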
Sfp inh: qHTS Assay for Inhibitors of Bacillus subtilis Sfp phosphopantetheinyl transferase (PPTase). Potency, µM, inactives show largest response in the series, negative = inhibition, actives largely listed as inhibitors. 4'-phosphopantetheinyl transferase ffp (Bacillus subtilis), Q9F4F7. Biochemical Sfp PPTase activity, qHTS. 310,000 compounds, 3.5% hits. AID 1490, 2009;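 further: the enzyme is Sfp with the accession as filed and its product quenches rhodamine fluorescence; 0% = enzyme reaction without inhibitor and -100% = no enzyme wells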
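After 15 min at room temperature with compound, 15 nM Sfp received 5 uM rhodamine-CoA plus 12.5 uM BHQ-2-ybbR (50 mM Hepes pH 7.6, 10 mM MgCl2). Rate came from the fluorescence difference over 30 min, ex 525/em 598 nm.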
G9a inh: qHTS Assay for Inhibitors of Histone Lysine Methyltransferase G9a. AID 504332, 2011. Potency, µM (titrated, usually from 102 µM), for the others: at the top dose activity, negative = inhibition, usual class: inhibitors. 350,000 compounds, 8.8% hits. Histone-lysine N-methyltransferase EHMT2 (Homo sapiens), Q96KQ7. G9a H3K9 monomethylation, AlphaScreen, 2 h; further: on the % scale 0 is the no-effect control and ±100 the full control effect; nearly all actives have a fitted effect of over 75% in size
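Chemiluminescent proximity detection of H3K9 monomethylation, read after 10 min bead incubation in the dark. Reaction: 20 nM G9a, 500 nM biotin-H3K9 peptide, 20 uM SAM cofactor, 2 h, room temperature, following 15 min enzyme-compound preincubation.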
Starred values were filed as active, the others as inactive; ? = inconclusive; . = not tested or not shown; [ ] = dose if it differs, or a comment. A selection: hits, their analogues and other compounds. The true share with any hit is near 12%. The call rests on the fitted dose curve; in most records, active means well fitted curve in the direction sought with a large enough effect; inconclusive means small, poorly fitted or top-dose-only effect, or another doubt; inactive means no such curve, though single readings can be large; an effect the other way counts as inactive or inconclusive. Potency means the concentration at half of the fitted maximal effect.

SMILES | JMJD2A Tudor | HP1b binding inh | BAZ2B block | Sfp inh | G9a inh
Cc1c(NC(=O)c2cccnc2C(=O)O)cccc1C(=O)O | 2.5µM* | ? | 35µM* | ? | 8.9µM*
Fc1ccc(-c2ccnc(=S)[nH]2)cc1 | 5% | 16% | 2% | 20µM* | -49%[12.7 µM]
COc1cc(NCC(=O)Nc2cccc(S(=O)(=O)N3CCCCC3)c2)cc(OC)c1OC | ? | 10% | -12% | . | ?
CCOc1cc(C(=O)Nc2ccc3c(c2)OCO3)ccc1OC(F)F | 0% | 14% | 1% | 9% | -26%[59 µM]
C=CCNC(=O)COc1ccc(Br)cc1Cl | -12% | 15% | -1% | 19% | -8%[59 µM]
COc1ccc2c(c1)c(-c1csc(N)n1)c(C)n2C | -55% | -13% | 79µM* | -16% | 7%[0.501 µM]
CC(=O)c1cccc(-n2nnnc2SCC(=O)N2CCCC2)c1 | -19% | 28% | -7% | 4% | 56µM*
CCCN1C=CC(=C/C=C(\C#N)C(=O)OCC)C=C1 | . | . | 50µM* | -1% | ?
C[C@@H](C(=O)NCc1ccco1)N1C(=O)N2CCc3c([nH]c4ccccc34)[C@@]2(C)C1=O | -29% | -13% | 50µM* | 13% | ?
CCCCn1c(N)c(N(CC(C)C)C(=O)COC(=O)c2ccccc2NCCO)c(=O)[nH]c1=O | 2% | 24% | 71µM* | . | 4µM*
COc1ccc(Nc2ccc(N3C(=O)CC(C)C3=O)cc2[N+](=O)[O-])cn1 (centres undefined) | -23% | -1% | -22% | 18% | ?
Cc1ccc(C)c(NC(=O)COC(=O)c2nc(Cl)ccc2Cl)c1 | -29% | 59% | -4% | . | -10%[12.7 µM]
N#Cc1nc(-c2ccco2)oc1N1CCN(c2ccccc2)CC1 | ? | ? | 13µM* | -7% | ?
O=C(N/N=C/c1ccco1)c1cccc(S(=O)(=O)Nc2ccccc2Cl)c1 | ? | -2% | ? | 1% | 21%[59 µM]
COc1cc(CNc2cccc3[nH]c(C(F)(F)F)nc23)cc(OC)c1 | 50µM* | 28% | ? | -18% | 40µM*
CC(OC(=O)c1cccs1)C(=O)NCc1ccco1 (centres undefined) | -6% | 37% | 14% | 11% | -10%[59 µM]
Cc1noc(C)c1C(=O)OCC(=O)N1CCc2ccccc21 | 0% | -5% | . | . | .
CC[C@@]1(c2cccc(C)c2)C(=O)N(C(=O)OC)N1C(=O)OC | -26% | 42% | ? | -24% | 45µM*
CCOc1ccc(NC(=O)c2sc3nc4n(c(=O)c3c2C)CCCC4)cc1 | ? | 57% | 32µM* | . | 16µM*
N#Cc1cccc(N=c2ssnc2Cl)c1 | 13µM* | ? | 28µM* | 7.9µM* | 0.89µM*
COC(=O)Cn1cc(C#N)c2ccccc21 | -8% | 17% | 0% | 1% | 10µM*
CCn1c(/C=C/c2ccccc2Cl)nc2ccccc2c1=O | -7% | 64% | -4% | -11% | -28%[2.33 µM]
Cc1ccc(NC(=O)CN2CCN(C(=O)c3ccco3)CC2)cc1 | -6% | 40% | 2% | 24% | 1%
CCOc1cccc(CNCCO)c1OCc1ccc(Cl)cc1Cl | -11% | 16% | 6% | ? | 12%[59 µM]
COc1ccc(N2CCN(c3oc(-c4ccc(OC)c(OC)c4)nc3C#N)CC2)cc1 | -8% | 7% | ? | ? | -32%[2.33 µM]
SMILES | JMJD2A Tudor | HP1b binding inh | BAZ2B block | Sfp inh | G9a inh
CCOC(=O)c1sc(NC(=O)c2ccco2)c(C#N)c1C | 2% | -4% | -3% | -16% | 45µM*
Clc1ccccc1/C=N/N1CCN(Cc2ccccc2)CC1 | 56µM* | -28% | 45µM* | -10% | 24%[0.501 µM]
CCOC(=O)c1c(NC(=O)c2ccccc2Br)sc2c1CCc1ccccc1-2 | -13% | -4% | 9% | 40µM* | 1.4µM*
COc1ccc(NC(=O)NC2(C(=O)N3CCOCC3)CCCCC2)cc1 | -1% | 50% | 22% | 14% | -15%
Cc1nc(NC(=O)/C=C/c2ccco2)sc1C | -33% | -7% | ? | 71µM* | ?
Cc1ccccc1CCNC(=O)c1ccc2c(c1)c(C)c(C)n2C | ? | -10% | ? | . | ?
COc1cccc2c1C(=O)c1c(O)c3c(c(O)c1C2=O)C[C@@](O)(C(=O)CO)C[C@@H]3OC1CC(N)C(O)C(C)O1 (some centres undefined) | ? | ? | . | -6% | ?
CCOC(=O)c1c(-c2ccccc2)oc2ccc(O)c(CN3CCN(C)CC3)c12 | -27% | -8% | -38% | 6% | 50µM*
COc1cc2c(cc1NC(=O)c1ccc3c(c1)OCO3)oc1ccccc12 | -10% | 42% | 15% | -11% | 15%[59 µM]
Cc1cccc(C)c1NC(=O)CN(C)C(=O)c1cccc(-n2cccc2)c1 | 8.9µM* | ? | 50µM* | . | 50µM*
O=C(CN(C(=O)c1csnn1)c1ccc(F)cc1)NCc1ccc(F)cc1 | -17% | 33% | 12% | 10% | 25%
COCCn1c(SCc2nc3sc(C(=O)OC)c(C)c3c(=O)[nH]2)nc2ccccc21 | -21% | 26% | -13% | 2% | ?
Cc1noc(C)c1S(=O)(=O)N1CCCC1C(=O)NC(C)(C)C (centres undefined) | 9% | 46% | 1% | 9% | -4%
O=C1C(Cl)=C(NC(=O)c2ccccc2)C(=O)C(Cl)=C1NC(=O)c1ccccc1 | 0.71µM* | 3.5µM* | ? | 0.89µM* | 1.3µM*
N#Cc1ccc(CN2CCN(C(=O)CNC(=O)Cc3cccc4ccccc34)CC2)cc1 | -6% | 30% | 3% | . | 50µM*
Oc1ccc(Cl)cc1C1=Nc2ccccc2N=C(c2ccco2)C1 | -15% | 31% | 1% | -10% | -11%[59 µM]
CCc1ccc(C2Sc3ccccc3NC3=C2C(=O)c2ccccc23)cc1 (centres undefined) | 25µM* | ? | . | . | 10µM*
O=S(=O)(Nc1ccccc1F)c1cccc(NC(=S)NCCN2CCOCC2)c1 | 40µM* | ? | . | . | .
CC(C)=CCC(C)(C)C1OCCN1C(=O)c1ccccc1 (centres undefined) | -11% | 23% | 10% | 14% | 4%[59 µM]
